Data taken from PubChem BioAssay AID602449 (Sanford-Burnham Center for Chemical Genomics, 2012).
Out of some 360,000 compounds screened, about 5,000 (1.4%) were called active. This excerpt belongs to a sample that is enriched for actives. Unmarked numbers belong to inactive results.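 Rule for the calls: active = inhibition of 50% or more, scaled per plate between neutral and stimulator controls; inactive = the rest.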

Test: blockers of Ca2+-induced mitochondrial swelling – biochemical, isolated mouse mitochondria, absorbance, primary screen (AID 602449);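 note: 0% = DMSO wells given calcium and 100% = 1 mM EGTA wells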
Settings: 30 min, at 10 µM, active compounds read high

Row | SMILES | inhibition
1 | O=S(=O)(N1CCCCC1)N1CCNCC1 | 1.7%
2 | COc1ccc(NC(=O)C(=O)NCC(c2ccco2)N2CCc3ccccc3C2)cc1 (stereo not drawn) | 0.5%
3 | Cc1nc2scc(-c3cccs3)c2c(=O)n1N | -3.1%
4 | CCc1cc(C(=O)OC)c(NC(=O)CC2Sc3ccc(C(F)(F)F)cc3NC2=O)s1 (stereo not drawn) | 3.8%
5 | CC1(C(=O)NS(=O)(=O)c2cccc(F)c2)CCN1C(=O)Cc1cc(F)ccc1F (stereo not drawn) | -0.4%
6 | Cc1ccc(-n2ncc3c(Nc4cccc(C(=O)O)c4)ncnc32)cc1 | 3.4%
7 | CC1(C)C2CC=C(/C=N/NC(=O)C3CC3)C1C2 (stereo not drawn) | -1.7%
8 | N/C(=N\OC(=O)Nc1ccc(Cl)c(Cl)c1)c1ncc(C(F)(F)F)cc1Cl | 88.1% (active)
9 | O=C(OCC(=O)N1CCCCCC1)c1cccc(Cl)c1Cl | 3.6%
10 | Cc1cccc(NC(=S)N2CCC(c3nc4ccccc4s3)CC2)c1 | 3%
11 | COc1cccc(C(=O)Nc2nnc(S(=O)(=O)N3CCOCC3)s2)c1 | -1%
12 | O=C(CN1CCCCCC1)Nc1ccc(S(=O)(=O)N2CCCCC2)cc1 | 0.7%
13 | CCCOCC(O)CC(CC)C(=O)NNC(=S)Nc1ccccc1 (stereo not drawn) | 1.7%
14 | CCNS(=O)(=O)c1ccc(NC(=O)Nc2cccc(C(F)(F)F)c2)cc1 | 93.6% (active)
15 | Cc1ccc(-c2nc(COC(=O)c3c(C)noc3C)cs2)cc1 | 88.5% (active)
16 | Cc1cc(C)n2nc(C(=O)OCC(=O)N(CCC#N)c3ccc(F)cc3)nc2n1 | -0.4%
17 | Cc1cc(C)cc(OCC(=O)O/N=C(\N)Cc2ccc([N+](=O)[O-])cc2)c1 | 3.2%
18 | COc1cccc(NC(=O)CSc2nnc(-c3cccnc3)o2)c1 | -1.2%
19 | C=C(C)Cn1c(N2CCN(CC)CC2)nc2c1c(=O)[nH]c(=O)n2C | -0.4%
20 | Cc1ccc(CC(=O)Nc2ccc(OC(F)F)c(Cl)c2)cc1C | 60% (active)

Row | SMILES | inhibition
21 | O=C(Nc1nnc(S(=O)(=O)N2CCOCC2)s1)c1cccc(Br)c1 | 4.6%
22 | CC(=O)c1c(C)[nH]c(C(=O)OCC(=O)Nc2c(C)cccc2C)c1C | 1.5%
23 | O=C(Nc1nnc(CCN2CCCCC2)s1)c1cccc(Cl)c1 | -0.1%
24 | CCN1/C(=C\c2ccc3ccccc3[n+]2CC)Sc2cc(C)ccc21 | 101% (active)
25 | CCc1oc(-c2ccc(OC)cc2)c(C(=O)OCCCCCO)c1C(C)OCCO (stereo not drawn) | 0.2%
26 | NC(=O)C1CCN(C(=O)c2ccc(C(F)(F)F)cc2)CC1 | -3.2%
27 | CC(C)(CNC(=O)Cc1ccc(Cl)cc1Cl)N1CCOCC1 | 1.9%
28 | Cn1cnc(S(=O)(=O)N2C[C@@H](O)COC[C@@H]3O[C@H](CC(=O)NC4CCC4)CC[C@H]32)c1 | -0.5%
29 | O=C(Cc1cccc2ccccc12)NNC(=O)Nc1ccc(Cl)cc1 | 72.6% (active)
30 | CCc1nn(CC(=O)N2CCN(CC)CC2)c(=O)c2cccn12 | -0.4%
31 | COc1ccc(C(=O)c2c(C)oc3cc([N+](=O)[O-])c(O)c([N+](=O)[O-])c23)cc1 | 3.3%
32 | C/C(=N/NC(=S)Nc1ccccc1)c1ccc2c(c1)OCO2 | -0.4%
33 | Cc1ccc(C)c(S(=O)(=O)N2CCN(c3ncnc4sccc34)CC2)c1 | 86.5% (active)
34 | Cn1c(=O)c2cc(NC(=O)NCCc3cccs3)ccc2n1Cc1cccc(C(F)(F)F)c1 | 3.3%
35 | CC(NC(=S)Nc1ccc(OC(F)F)cc1)c1ccc(F)cc1 (stereo not drawn) | 102% (active)
36 | CCCCC(=O)NCc1ccc(F)cc1 | 0.7%
37 | COc1cc2c(C(=O)N3CCN(C)CC3)c(CSc3ccccc3)n(C)c2cc1Br | -3.4%
38 | Cc1cc(C)c(NC(=O)CSc2nc3ccncc3[nH]2)c(C)c1 | -1.3%
39 | Cc1cccc(OCCNC(=O)CSc2ccc(C(F)(F)F)cc2[N+](=O)[O-])c1 | 80.1% (active)
40 | Cc1ccc(NC(=O)COc2ccc(-n3ccnc3)cc2)cc1Cl | 83.4% (active)

Row | SMILES | inhibition
41 | Cc1ccc(F)cc1NC(=O)Cc1nn(C)c(=O)c2ccccc12 | 69.1% (active)
42 | COc1cc(NC(=S)NCc2ccc(S(N)(=O)=O)cc2)cc(OC)c1 | -1%
43 | O=C(NCc1cn2ccsc2n1)Nc1cccc(Cl)c1 | -1.5%
44 | O=C(CSc1nc2ccc([N+](=O)[O-])cc2[nH]1)c1ccc(Cl)cc1 | 104% (active)
45 | Cc1ccc2c(c1)C(c1ccccc1)N(C(=O)c1ccc(S(=O)(=O)N3CCOCC3)cc1)CC(=O)N2 (stereo not drawn) | -0.3%
46 | O=C(NCc1ccc(F)cc1)C(c1ccccc1)N(C(=O)c1csnn1)C1CC1 (stereo not drawn) | 4.8%
47 | CC(C)C(=O)N1c2ccccc2NC2=C(C(=O)CCC2)C1c1ccc(N(C)C)cc1 (stereo not drawn) | 0.8%
48 | COc1ccc(NC(=O)COC(=O)c2ccc(NS(=O)(=O)/C=C/c3ccccc3)cc2)cc1 | -9%
49 | COc1ccc(C(=O)NC2(C(F)(F)F)NC(=O)N(CCCc3ccccc3)C2=O)c(OC)c1OC (stereo not drawn) | 11.9%
50 | CCOC(=O)c1cc(=O)c2ccc(OCc3ccccc3)cc2o1 | 0.1%
51 | CCCOC(=O)CC1C(=O)NCCN1Cc1ccc(F)cc1 (stereo not drawn) | 0.6%
52 | COCCNc1nc(Nc2ccccc2Cl)c2sc(-c3ccccc3)cc2n1 | 2.1%
53 | CC(C)N1C(=S)SC(C)(C)C1n1oc(=O)n(-c2ccc(Cl)c(Cl)c2)c1=O (stereo not drawn) | 92.3% (active)
54 | COC(=O)[C@]12CCCCC=C1N(Cc1ccccc1)C(=O)[C@H](CC(=O)NCc1ccc(C)o1)C2 | -0.1%
55 | COc1ccc2c(c1)c(=Cc1ccc(N(C)C)cc1)c1cc(-c3ccccc3)[n+](C)n12 | 80.7% (active)
56 | Cc1ccccc1N1CC(C(=O)Nc2nnc(SCCC3OCCO3)s2)CC1=O (stereo not drawn) | -2.6%
57 | CCN1N=C(c2ccccc2)CCC1=O | -2.4%
58 | CCn1nnc(NC(=O)c2c(OC)cccc2OC)n1 | -1%
